TIM10 inh: TIM10 yeast growth inhibition. inhibition, % at 10 µM. 330,000 compounds, 1.4% hits. AID 463195. S. cerevisiae TIM10 strain growth, BacTiter-Glo luminescence, 24 h;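 active = inhibition of 40% or more at the single tested concentration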;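 also: wild-type TIM10 isogenic control strain grown at permissive 25 °C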
NLRP3 yeast inh: inhibitors of NALP3 inflammasome in yeast; Yeast reconstituted NLRP3/ASC/caspase-1, beta-gal luminescence, 24 h; inhibition, % at 10 µM; 330,000 compounds, 0.39% hits;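 active = inhibition of 50% or more; inactive = inhibition below 50%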;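 also: plate controls were induced DMSO wells for no effect and uninduced yeast grown without galactose for full effect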
tim23-1 inh: growth inhibitors of tim23-1 mutant yeast; inhibition, % at 20 µM; 330,000 compounds, 1.3% hits; S. cerevisiae tim23-1 growth, BacTiter-Glo luminescence, 24 h;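 active = growth inhibition of the mutant yeast at or above 50%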;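 also: temperature-sensitive mutant grown at 25 °C; plate controls were DMSO-treated mutant yeast for no effect and medium wells lacking yeast for full effect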
tim10-1 inh: tim10-1 yeast growth inhibition; 330,000 compounds, 2.2% hits; S. cerevisiae tim10-1 ts strain growth, BacTiter-Glo, 24 h; AID 463190; inhibition, % at 20 µM;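 active = inhibition of at least 40%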;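 also: mutant grown at 25 °C; 0% = DMSO wells with yeast and 100% = wells holding no yeast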
Yeast superoxide: lowers age-related superoxide in aged yeast cells. superoxide response (% of plate mean), % at 10 µM. AID 2690. 330,000 compounds, 0.18% hits. S. cerevisiae aged cells, superoxide DHE fluorescence; hits give low values;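 active = superoxide response under a set limit, about three screen SD below normal, cut at about 65% in these data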;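 also: yeast aged for seven days with compound at 30 °C before DHE staining; 100% = average MFI of all compound-treated wells on the plate with controls excluded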
tim10-1 confirm: confirmation of tim10-1 mutant yeast growth inhibitors; inhibition, % at 20 µM; shares compounds with tim10-1 inh; 7,400 compounds, 56% hits; S. cerevisiae tim10-1 ts strain growth, BacTiter-Glo, 24 h;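 active = inhibition of yeast growth at or above a set limit in either of two repeat tests at 20 µM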;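 also: tim10-1 mutant grown at permissive 25 °C to find synthetic lethal compounds; 0% = DMSO yeast wells and 100% = medium wells without yeast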
The depositor's hits bear a star; i = inactive; . = not tested or not shown. A selection: hits, their analogues and other compounds. The true share with any hit is near 3.8%.

SMILES | TIM10 inh | NLRP3 yeast inh | tim23-1 inh | tim10-1 inh | Yeast superoxide | tim10-1 confirm
CCCN(CCC)S(=O)(=O)c1ccc(C(=O)Nc2nnc(-c3cccc(OC)c3)o2)cc1 | 7 | 6 | 7 | 36 | 103 | .
O=C(COC(=O)c1ccc(O)cc1O)NC12CC3CC(CC(C3)C1)C2 | 19 | 11 | 38 | 11 | 113 | .
CC1(C)Cc2c(cnn2-c2ccc(F)cc2)C(NC(=O)c2ccoc2)C1 (stereo unspecified) | 14 | 0 | 36 | 40* | 133 | 8
CC(NC(=O)C(=O)N1CCOCC1)C(c1cccs1)N1CCN(c2ccc(F)cc2)CC1 (stereo unspecified) | -1 | 2 | 0 | -3 | 97 | .
CCN(C[C@H]1N[C@@](C)(C(=O)OC)[C@H]2C(=O)N(C)C(=O)[C@@H]12)C(=O)Nc1ccc(OC)cc1 | -5 | 5 | -13 | -9 | 95 | .
CN(CCc1cn[nH]c1)C(=O)C1CCC(=O)N(CC2CCCCC2)C1 (stereo unspecified) | -1 | 8 | 16 | -13 | . | .
c1ccn2cc(C34CC5CC(CC(C5)C3)C4)nc2c1 | 36 | 0 | 49 | 53* | 93 | 39*
CCOC(=O)C1CCN(C(=O)CN2C(=O)COc3ccc(C(C)(C)C)cc32)CC1 | 9 | 0 | 28 | 44* | 99 | 7
COc1ccc(C(=O)CSc2nnc(COc3ccc(C#N)cc3)n2-c2ccccc2)cc1 | 5 | -12 | -5 | 15 | 82 | .
COc1ccc2[nH]c3c(c2c1)CCNC3C1CC=C(C)CC1 (stereo unspecified) | -12 | 35 | -14 | -23 | 97 | .
Cc1ccccc1N(CC(=O)NCCc1ccccc1)C(=O)c1csnn1 | 15 | -11 | -2 | -24 | 104 | .
CCOc1cc(N2CCOCC2)c(OCC)cc1NC(=O)CN1C(=O)N(C)C2(CCCCC2)C1=O | 1 | 7 | 16 | 12 | 96 | .
O=C(COC(=O)Cc1ccccc1[N+](=O)[O-])NCC1CCCCC1 | 9 | 3 | 12 | 17 | 95 | .
Cc1ccn2cc(-c3cccc(S(=O)(=O)N4CCCCC4)c3)nc2c1 | 25 | -53 | 38 | 48* | 74 | 20
Cc1cc(C(=O)NCC(=O)OCC(=O)Nc2ccc(OC(F)F)cc2)ccc1[N+](=O)[O-] | 1 | 6 | 2 | 7 | 96 | .
CCC(CC)C(=O)NCCc1ccc(F)cc1 | -17 | -6 | -4 | 3 | 109 | .
Cc1cc(Cl)c(OCCCCNC(C)(C)C)c(Br)c1 | 2 | 12 | 12 | 12 | 74 | .
C/C(=N\NC(=O)c1cc2ccccc2cc1O)c1ccccn1 | -22 | 20 | 29 | 60* | 107 | -30
Cc1ccc(NC(=O)c2ccc([N+](=O)[O-])o2)c(C)c1 | 40 | 18 | 49 | 40* | 107 | 53*
Cc1ccc(S(=O)(=O)N(Cc2ccccc2)c2ccccc2C(=O)NCc2ccco2)cc1 | 12 | 4 | 38 | 41* | 101 | 20
O=C(CCNc1ccc(F)cc1)c1cccc([N+](=O)[O-])c1 | 15 | 15 | 13 | 40* | 86 | 43*
CCN(CC)c1ncnc2c1sc1nc(C)cc(C)c12 | 9 | 20 | 24 | 43* | 94 | 19
O=C(Nc1ccc(F)cc1F)c1cc2nc3c(c(C(F)(F)F)n2n1)CCCC3 | -14 | -8 | 14 | 18 | 98 | .
CCN(CC)C(=O)[C@H]1C[C@H](CC(=O)NCCC2=CCCCC2)C(=O)N2CCc3c([nH]c4cc(CCC(=O)N(C)C)ccc34)[C@]12C | -5 | . | 20 | 5 | 99 | .
OC(COC(c1ccc(Cl)cc1)c1ccc(Cl)cc1)CN1CCc2ccccc2C1 (stereo unspecified) | 31 | 31 | 18 | 44* | 135 | -3
SMILES | TIM10 inh | NLRP3 yeast inh | tim23-1 inh | tim10-1 inh | Yeast superoxide | tim10-1 confirm
CN(C)S(=O)(=O)c1cccc2c1C(=O)c1ccccc1C2=O | -3 | 3 | 17 | 32 | 130 | .
CN1CCN(c2nc(-c3ccccc3)nc(-c3ccccc3)c2C#N)CC1 | 17 | 27 | 25 | 19 | 103 | .
COc1ccc2c(c1)CCc1c(C(=O)N3CCOCC3)noc1-2 | -10 | 10 | 7 | 8 | 85 | .
COc1ccc(/C=C/C(=O)OCC(=O)Nc2c(C)cccc2C)cc1 | 9 | 20 | -3 | -5 | 101 | .
C=C1CCC[C@]2(C)C[C@H]3OC(=O)C(CNC(CC)CO)[C@H]3CC12 (stereo partly specified) | 16 | -83 | 35 | 52* | 114 | 45*
CCCCCCCCOC(=O)c1ccc(N)cc1 | 8 | 26 | 7 | 45* | 97 | 24
O=C(CN1C(=O)c2cccnc2Oc2ccc(Cl)cc21)N1CCCC1 | 13 | 9 | 17 | 15 | 96 | .
CCCCNC(=S)N1CCn2cccc2C1c1ccc(F)cc1 (stereo unspecified) | 15 | 1 | -2 | 44* | 108 | 21
Cc1cc(C)cc(NC(=O)c2cccnc2)c1 | 13 | 35 | 12 | -5 | 99 | .
COc1ccc(S(=O)(=O)Cc2ccc(C(=O)N3CCN(c4ccc(Cl)cc4)CC3)o2)cc1 | 25 | 6 | 35 | 46* | 105 | 18
Cc1ccc(CNS(=O)(=O)c2c(C(=O)N3CCCCCC3)c(C)n(C)c2C)cc1 | 21 | 8 | 20 | 19 | 106 | .
CC(C)CNC(=O)/C(C#N)=C1\N=C(NC(=O)c2ccco2)c2ccccc21 | 27 | 12 | 38 | 47* | 114 | -3
CCOC(=O)c1c2c(n(C)c1COC)C(=O)C(=O)c1ccc(Br)cc1-2 | 6 | 12 | 41 | 48* | 102 | 13
O=C(CSc1nnc(COc2ccccc2)n1-c1ccccc1)c1ccccc1 | 0 | -5 | 26 | 40* | 95 | 14
CSc1ccc(Cl)c(C(=O)OCC(=O)Nc2ccccc2OC(F)F)c1 | 3 | 12 | 9 | 2 | 97 | .
Cc1cccc(NC(=O)c2ccc([N+](=O)[O-])s2)n1 | 35 | 7 | 38 | 61* | 95 | 58*
Cc1onc(-c2c(F)cccc2Cl)c1C(=O)NC1CCSC1=O (stereo unspecified) | -9 | 8 | 8 | 4 | 99 | .
COc1cccc2cc(C(=O)OCc3ccccc3)c(=O)oc12 | 24 | 18 | 45 | 42* | 99 | 23
c1ccc(Sc2nc(N3CCCCC3)nc(N3CCCCC3)n2)nc1 | 23 | 30 | 21 | 41* | 94 | 21
CCOC(=O)C1=C(C)OC(N)=C(C#N)C1c1c(C)nn(-c2ccccc2)c1Cl (stereo unspecified) | 24 | -2 | 46 | 53* | 105 | 34*
Cc1noc(C)c1COc1ccccc1C(=O)N(C)Cc1ccc(F)cc1 | 16 | 8 | 18 | 21 | . | .
CCOc1ccc(C(=O)OCC(=O)N(Cc2ccccc2)Cc2ccccc2)cc1OC | 11 | 6 | 30 | 9 | 107 | .
Cc1cc(Nc2ccccc2)c2c([N+](=O)[O-])c(C)cc(C)c2n1 | 32 | 11 | 45 | 41* | 105 | 27
Cc1cc(=O)oc2cc(OC(=O)CCCCCN3C(=O)c4ccccc4C3=O)ccc12 | 26 | -2 | 40 | 49* | 105 | 43*
Cc1ccc(C(=O)OCC(=O)N2CCCCCC2)c(O)c1 | 17 | 25 | 24 | 9 | 130 | .
CCCN(CCC)C(=O)CC(c1ccccc1)c1cc(C)ccc1O (stereo unspecified) | 22 | 5 | 33 | 46* | 85 | 34*
